# Measurements taken from PubChem BioAssay AID1259318 (Sanford-Burnham Center for Chemical Genomics, 2017).
# About 3,000 (0.81%) of roughly 370,000 compounds were called active.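 The calls were made as follows: active = activity above about 14% (limit read from the data; passing the limit was not always enough); inactive = the rest.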 What follows is part of a selection rich in actives, with near analogues and random picks from the rest.
# Target: Nuclear receptor subfamily 1 group D member 1 (Homo sapiens) (UniProt P20393)
# Assay: modulators of Rev-erb alpha DNA binding, primary screen, biochemical, FITC-DNA, fluorescence polarization, uHTS (AID 1259318);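 also: 0% = DMSO wells with 35 nM protein and 100% = DMSO wells with 750 nM protein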
# Conditions: Rev-erbα–FITC-DNA binding, 90 min, at 10 µM, stronger effect = higher value
# Chain of Nuclear receptor subfamily 1 group D member 1 (Homo sapiens) (P20393 whole entry, looked up): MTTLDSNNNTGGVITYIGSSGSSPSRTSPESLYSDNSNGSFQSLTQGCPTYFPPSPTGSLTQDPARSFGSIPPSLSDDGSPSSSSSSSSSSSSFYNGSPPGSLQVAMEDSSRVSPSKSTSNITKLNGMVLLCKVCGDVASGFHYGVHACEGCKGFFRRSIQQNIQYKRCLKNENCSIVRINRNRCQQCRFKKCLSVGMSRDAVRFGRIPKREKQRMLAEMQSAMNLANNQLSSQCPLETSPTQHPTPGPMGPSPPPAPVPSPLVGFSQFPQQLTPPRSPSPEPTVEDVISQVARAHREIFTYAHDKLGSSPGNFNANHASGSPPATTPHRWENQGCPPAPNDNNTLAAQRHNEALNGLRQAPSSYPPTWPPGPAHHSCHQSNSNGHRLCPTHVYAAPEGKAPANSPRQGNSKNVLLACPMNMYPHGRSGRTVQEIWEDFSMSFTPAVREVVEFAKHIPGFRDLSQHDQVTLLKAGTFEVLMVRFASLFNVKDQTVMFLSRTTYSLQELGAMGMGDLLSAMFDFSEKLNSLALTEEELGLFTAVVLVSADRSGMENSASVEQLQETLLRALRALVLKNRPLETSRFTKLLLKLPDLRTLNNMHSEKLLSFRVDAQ
row,Compound,activity
1,CC/C(=C(/c1ccccc1)c1ccc(OCC[N+](C)(C)C)cc1)c1ccccc1,-1.77% (inactive)
2,O=C1CCCC2=C1C(c1ccccc1)n1c(s/c(=C/c3cccc(F)c3)c1=O)=N2 (stereo not given),35% (active)
3,O=C(CCc1ccc(S(=O)(=O)N2CCOCC2)cc1)Nc1ccc2ccccc2c1,-2.19% (inactive)
4,CCCCCCCCCCCCCCCC(=O)O[C@@H]1[C@@H](O)[C@@H](O)C([C@H](NC(=O)[C@@H]2C[C@@H](CCC)CN2C)[C@H](C)Cl)O[C@@H]1SC (stereo not given in full),-0.49% (inactive)
5,Cc1c(C=O)c2ccccn2c1C(=O)c1ccncc1,-1.4% (inactive)
6,CCOC(=O)C1CCN(C(=O)C(C)(C)NC(=O)Nc2ccccc2Cl)CC1,-6.49% (inactive)
7,O=S1(=O)CC(N2CCN(Cc3ccccc3F)CC2)CN1Cc1cn(Cc2ccccc2)nn1 (stereo not given),-7.27% (inactive)
8,COCC(=O)N[C@@H]1C[C@@H]2O[C@@H](CO)CC[C@@H]2O[C@@H]1CCc1ccc(-c2ccccc2)cc1,-1.13% (inactive)
9,O=C(COc1ccc(Cl)cc1)N1CCN(S(=O)(=O)c2ccc(Cl)cc2)CC1,-0.97% (inactive)
10,O=C(OCc1ccccc1)c1ccc(O)cc1,-3.01% (inactive)
11,C=CCn1c(CCNC(=O)c2cccs2)n[nH]c1=S,-1.01% (inactive)
12,COc1cccc(-n2c(SCC(=O)c3c[nH]c4ccccc34)nc3ccccc3c2=O)c1,69.3% (active)
13,CCCc1nc2c(C)cc(-c3nc4ccccc4n3C)cc2n1Cc1ccc(-c2ccccc2C(=O)O)cc1,3.42% (inactive)
14,COC(=O)c1ccc(N2CCOCC2)c(NC(=O)c2ccc(Br)o2)c1,-3.88% (inactive)
15,COc1ccccc1NC(=O)C(CC(=O)O)Cc1cc(C)cc(C)c1 (stereo not given),-2.91% (inactive)
16,CCC(=O)Nc1ccc2c(c1)C(=O)N(C)[C@H]1CC[C@H](CC(=O)NCCOC)O[C@@H]1CO2,9.28% (inactive)
17,O=C(NCCCN1CCCCCC1)c1ccc(N2CCCC2=O)cc1,-2.08% (inactive)
18,O=S(=O)(c1ccccc1)N1CCC(c2nc3ccccc3o2)CC1,-9.25% (inactive)
19,CCc1ccc(-c2cc3c(=O)n(CC(=O)NCCCN4CCN(Cc5ccccc5)CC4)nc(C)n3n2)cc1,2.85% (inactive)
20,Cc1ccc(C(=O)Oc2coc(CSc3nnc(NC(=O)c4cccs4)s3)cc2=O)cc1C,12.7% (inactive)
21,O=S(=O)(c1ccccc1)c1nc(-c2ccccc2F)oc1NCc1cccnc1,-3.4% (inactive)
22,COC(=O)CSc1nc2c(c(C3CC=CCC3)c1C#N)CCC2 (stereo not given),0.02% (inactive)
23,COCCn1c(=NC(=O)c2ccccc2[N+](=O)[O-])sc2cc(S(C)(=O)=O)ccc21,3.08% (inactive)
24,Cc1cc(NC(=O)CSc2nc3cc(Cl)ccc3c(=O)n2Cc2ccco2)no1,20.1% (active)
25,NC1=NC(c2ccc([N+](=O)[O-])cc2)N(c2ccc(F)cc2)C(N)=N1 (stereo not given),5.54% (inactive)
26,CCCNC(=O)Nc1ccc2c(c1)C(=O)N(C)[C@H]1CC[C@H](CC(=O)NCC3CCCCC3)O[C@@H]1CO2,119% (active)
27,Cc1[nH]c2ccccc2c1SCC(=O)Nc1nccs1,4.6% (inactive)
28,O=C(N/N=C/c1ccc(OCC2COCCO2)cc1)c1ccc(Br)cc1 (stereo not given),-0.42% (inactive)

row,Compound,activity
1,CCOC(=O)c1sc(NC(=O)CCN2CCOCC2)c(C(=O)OCC)c1C,30.6% (active)
2,Cc1ccc(NS(=O)(=O)c2ccc3c(c2)NC(=O)CO3)cc1,1.74% (inactive)
3,CN(C)S(=O)(=O)c1ccc(N2CCCC2)c(C(=O)NCc2ccccc2)c1,5% (inactive)
4,CCCCNC(=O)CSc1nc2n[nH]c(C)c2c(=N)n1-c1cccc(Cl)c1C,23.1% (active)
5,S=c1nccc(-c2cc(Cl)sc2Cl)[nH]1,20.9% (active)
6,CC1=CC[C@H](C(C)(C)O)CC1,1.53% (inactive)
7,CCOc1cccc(C(=O)Nc2cnn(Cc3ccccc3)c2)c1,-1.52% (inactive)
8,O=C(CC12CC3CC(CC(C3)C1)C2)NCc1ccco1,-3.49% (inactive)
9,CCOC(=O)N1CCN(C(=O)COCc2cc(-c3ccc4c(c3)OCO4)on2)CC1,2.06% (inactive)
10,N#Cc1c(-c2ccc(F)cc2)cc(C2CC2)nc1SCC(=O)c1cccs1,174% (active)
11,CCc1ccc2c(c1)cc(CN(C(=S)Nc1ccccc1Cl)C1CC1)c1nnnn12,18.7% (active)
12,C/C(=N\NC(=O)c1cc2c(s1)CCC(C)C2)c1cccnc1 (stereo not given),-5.04% (inactive)
13,CCOC(=O)c1ccc(NC(=O)CCn2c(=O)oc3ccccc32)cc1,-4.86% (inactive)
14,C=C(C)C(=O)O[C@H]1C/C(C)=C\C(=O)/C=C(\C)[C@H](O)[C@@H]2OC(=O)C(=C)[C@@H]21,-13.3% (inactive)
15,CCCCNc1c(-c2cccc(Sc3ccc(OC)cc3)c2)nc2ccccn12,-0.18% (inactive)
16,COc1ccc(-c2nn(C)c(=O)c3ccccc23)cc1NC(=O)COc1ccccc1,25.4% (active)
17,Cc1ccc(NC(=S)NNC(=O)CSc2nnc(SCc3ccccc3Cl)s2)cc1,3.4% (inactive)
18,COc1ccc(CNC(=O)c2cc(=O)c3c(C)cc(C)cc3o2)cc1,-1.71% (inactive)
19,CN(C(=O)COc1ncnc2c1cnn2-c1ccccc1)C1CCCCC1,1.94% (inactive)
20,CCOC(=O)c1ccc(NC(=O)Cn2cnc3cc(C)c(C)cc32)cc1,1.51% (inactive)
21,CN(CCc1ccccn1)S(=O)(=O)c1ccc2c3c(cccc13)C(=O)N2,1.1% (inactive)
22,COCCCNC(=O)C1CCC(CNS(=O)(=O)c2ccc(OC)cc2)CC1 (stereo not given),-5.72% (inactive)
23,CCC(=O)O[C@]1(C(=O)CCl)[C@@H](C)CC2C3CCC4=CC(=O)C=C[C@]4(C)[C@@]3(F)[C@@H](O)C[C@@]21C (stereo not given in full),0.94% (inactive)
24,COc1ccc2c(c1)CCC/C2=N\OC(=O)c1ccccc1F,-4.23% (inactive)
25,CC(C)(C)c1ccc(/C=C2\SC(=O)N=C2N)cc1,0.2% (inactive)
26,O=C(Nc1cc(Cl)cc(Cl)c1)OCCN1CCCC12CCC(c1ccccc1)CC2 (stereo not given),-2.58% (inactive)
27,C=C1C(C(C)C)N(C)C2=NC(c3ccccc3)CC(=O)N12 (stereo not given),0.81% (inactive)
